# Most compounds without a hit are left out; they make up all but 2.9% or so of the library.
# p53 reactivator: re-activators of mutant p53 | Potency, µM (doses to about 92.2 µM), for the others: at the highest dose activity change, positive = activation, actives largely listed as activators | 320,000 tested, 0.063% active | H1299 p53-A138V BP100-luciferase reporter, luminescence, 24 h | AID 504706; note: potency is the fitted concentration of half-maximal effect; % of control where 0% means no effect; nearly all actives have a fitted effect of over 45% in size
#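 H1299 (p53-null), stable ts p53-A138V + BP100-Luc; 1000 cells/well, Opti-MEM/10% FBS; cpd 4 pt, 1:5; 24 h, 37 deg C, 5% CO2; detection reagent 10 min RT; luminescence.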
# HEK293 tox: cytotoxic in the GLP-1 receptor inverse agonist counter-screen; HEK293 cAMP-luciferase reporter cells, luminescence, 24 h; Potency, µM (doses to about 38.3 µM), without a hit: at the top dose activity change, negative = inhibition, most hits filed as inhibitors; 410,000 tested, 0.13% active;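 note: loss of luciferase light is scored as toxicity; potency is the fitted concentration of half-maximal effect; % is set by controls: 0 for no effect and ±100 for the full control effect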
#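 1536-well qHTS counterscreen of the MLSMR; 200 cells/uL, 12 h pre-incubation, 23 nL cpd, 24 h at 37 deg C 5% CO2, luciferase detection reagent, 12 min RT, luminescence. Inhibition = undesired.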
# GLP1R ag: activates the human GLP-1 receptor; AID 624172; HEK293 GLP-1R CRE-luciferase, luminescence, 4-6 h; cells express a hypersensitive GLP-1R form; 380,000 tested, 0.007% active; P43220; Potency, µM (doses to about 45.6 µM), for inactives: top-dose activation, actives largely listed as activators; note: potency is the fitted concentration of half-maximal effect; % of control where 0% means no effect
# Target sequence (P43220 whole entry, looked up): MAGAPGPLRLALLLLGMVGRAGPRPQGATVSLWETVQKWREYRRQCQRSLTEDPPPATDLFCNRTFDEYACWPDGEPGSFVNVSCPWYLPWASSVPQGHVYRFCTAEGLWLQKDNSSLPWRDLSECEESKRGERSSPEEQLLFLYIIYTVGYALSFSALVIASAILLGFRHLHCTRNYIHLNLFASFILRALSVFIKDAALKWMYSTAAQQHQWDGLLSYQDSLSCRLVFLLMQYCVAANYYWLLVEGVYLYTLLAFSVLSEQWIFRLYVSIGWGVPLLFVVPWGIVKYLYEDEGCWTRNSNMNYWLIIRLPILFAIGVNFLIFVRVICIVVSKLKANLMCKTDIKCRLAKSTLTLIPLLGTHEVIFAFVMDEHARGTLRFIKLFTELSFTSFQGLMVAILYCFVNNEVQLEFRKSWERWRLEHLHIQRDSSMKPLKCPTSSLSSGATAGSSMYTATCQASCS
# GLP-1R inv ag: inverse agonists of human GLP-1 receptor; HEK293 GLP-1R CRE-luciferase, luminescence, 24 h; GLP-1R form is constitutively active; Potency, µM (series often up to 38.3 µM), without a hit: at the top dose activity change, negative = inhibition, usual class: inhibitors; 410,000 tested, 1.6% active; note: potency is the fitted concentration of half-maximal effect; % is set by controls: 0 for no effect and ±100 for the full control effect; nearly all actives have a fitted effect of over 55% in size
#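 Using stably transfected HEK293 (constitutively active GLP-1R, cAMP-luciferase reporter), compounds were incubated 24 hr and luciferase measured by luminescence.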
# LDHA inh: inhibitors of human lactate dehydrogenase A; AID 1347041; 480,000 tested, 0.15% active; activity change, % (values are at about 110 or 230 µM); purified LDHA, NADH/diaphorase-resazurin fluorescence; hits give low values; P00338; in the data active = activity change below about -30%; inconclusive = mostly about -25% to -30%;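 note: plate controls were DMSO wells for no effect and wells without enzyme for full effect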
#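 Resorufin fluorescence (ex540/em590), read at 0 and 20 min after diaphorase/resazurin addition, reports the NADH left after a 5 min room-temperature reaction of 2 nM human LDH5 with 0.06 mM NADH and 0.2 mM pyruvate.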
# ClpP mod: qHTS Assay for Activators of ClpP | ATP-dependent Clp protease proteolytic subunit (Bacillus subtilis (strain 168)), P80244 | purified B. subtilis ClpP, FRET peptide cleavage, 20 min | Potency, µM (series often up to 57.5 µM), for inactives: at the highest dose activity change, negative = active | 340,000 tested, 1.9% active | AID 651965, 2013; active = well fitted falling curve with a large enough effect; inconclusive = small, poorly fitted or top-dose-only effect; inactive = no such curve, though single readings can be large or run the other way; note: potency is the fitted concentration of half-maximal effect; the source files actives as falling curves though it sought activators and does not explain the sign; nearly all actives have a fitted effect of over 65% in size
# Target sequence (P80244 whole entry, looked up): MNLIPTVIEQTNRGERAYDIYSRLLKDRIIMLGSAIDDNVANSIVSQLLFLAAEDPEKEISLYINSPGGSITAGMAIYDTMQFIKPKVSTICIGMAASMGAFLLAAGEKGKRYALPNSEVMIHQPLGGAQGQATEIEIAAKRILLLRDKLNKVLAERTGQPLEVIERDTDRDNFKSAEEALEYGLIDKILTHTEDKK
#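 ClpP 10 microg/mL final, pH 8 Tris/KCl buffer with BSA, glycerol, Tween-20; compound pinned in; FRET-FV substrate; RT 20 min; Ex320/Em430; ΔFRET vs ADEP 5.8 microM, DMSO, no enzyme.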
# The depositor's hits bear a star; i = inactive; ? = inconclusive; nt = no result shown; [ ] = remark or other dose. Unless noted, calls come from the whole dose curve; as a rule, active = well fitted curve in the direction sought with a large enough effect; inconclusive = small, poorly fitted or top-dose-only effect, or another doubt; inactive = no such curve, though single readings can be large; an effect the other way counts as inactive or inconclusive.
SMILES,p53 reactivator,HEK293 tox,GLP1R ag,GLP-1R inv ag,LDHA inh,ClpP mod
CCc1sc(C(=O)Nc2nccs2)cc1C,?,-17%,9%,?,-2,nt
CC1(Cc2ccccc2Cl)C(=O)Nc2cc(-c3ccccc3Cl)ccc21 (centres undefined),nt,-22%,-2%,?,-3,-7%
Cc1ccc(S(=O)(=O)N(C)c2ccc(C(=O)Nc3ccccc3C(=O)N3CCOCC3)cc2)cc1,-5%,14%,5%,18%,-7,18µM*
O=C(O)CCc1ccc(-c2ccccc2)n1Cc1ccco1,0%,86%,6%,4%,-6,28µM*
COc1ccccc1-c1nnc(Nc2nc3c(OC)cccc3s2)o1,?,?,-14%,?,-7,35µM*
COc1ccc(-c2cc(C(F)(F)F)n3nc(C(=O)NCc4ccco4)cc3n2)cc1,2%,95%,7%,-5%,0,16µM*
CCn1c2ccc(C)cc2c2nnc(SCCN3CCCCC3)nc21,4%,-1%,19%,?,-1,-3%
NS(=O)(=O)c1ccc(CCNC(=O)c2cc(-c3ccc(Br)cc3)nc3ccccc23)cc1,-6%,11µM*,-1%,?,-4,12%
CCN(CC)c1cc(C)c2cc(NC(=O)CNC(C)=O)ccc2n1,-11%,49%,-3%,0%,8,16µM*
COc1ccc(C2/C=C\CN(C(=O)C3CC3)[C@H](Cc3ccccc3)C(=O)N2Cc2ccc(F)cc2)cc1 (some centres undefined),4%,-10%,-3%,?,0,-4%
COc1ccc(S(=O)(=O)N2CCOCC2)cc1NC(=O)CC(C)c1ccccc1 (centres undefined),-6%,12%,-1%,-10%,-8,0%
c1ccc(Oc2nc3ccccc3n3cccc23)cc1,1%,-18%,1%,?,0,28µM*
NC(=O)c1c(NC(=O)COC(=O)c2ccc(S(=O)(=O)Nc3ccccc3)cc2)sc2c1CCCC2,-4%,12%[0.307 µM],2%,17%[0.307 µM],-3,20µM*
COc1ccc([N+](=O)[O-])cc1NC(=O)Cc1ccc(C)cc1,-4%,-15%,2%,16%,-2,-6%
Cc1ccc(NC(=O)COC(=O)c2csc3c2CCC(C)C3)cc1S(=O)(=O)N1CCCCC1 (centres undefined),25%,3%,-7%,-5%,-1,-1%
O=C(COc1ccc(Cl)cc1)Nc1ccc2c(c1)CCCN2C(=O)c1cccnc1,nt,nt,nt,nt,-1,nt
O=C1/C(=C\c2ccc(O)c(O)c2)SC(=S)N1Cc1ccccc1,2%,10µM*,6%,?,13,nt
CCCc1c(C)nc(N2CCN(c3ccc(F)cc3)CC2)[nH]c1=O,2%,0%,6%,-4%,-3,-3%
CCCCC(=O)Nc1ccccc1C(=O)OCC(=O)c1ccc2c(c1)OCCO2,45µM*,78%,0%,?,0,-27%
COCCCNC(=O)c1ccccc1NS(C)(=O)=O,-1%,9%,-9%,7%,2,28µM*
N#CCc1ccc(NC(=O)/C=C/c2ccc([N+](=O)[O-])o2)cc1,-10%,4µM*,-1%,-101%,1,1%
Cc1ccc(NC(=O)c2cn(-c3ccccc3)nc2-c2ccccc2)cc1,nt,6%,nt,?,-10,?
O=C(CCn1c2c(c3ccccc31)CCCC2)NNC(=O)c1ccccc1C(=O)O,-3%,-21%,-4%,-16%,-1,-2%
Cc1c(C(=O)OCC(=O)NCCN2C(=O)CSC2=O)oc2c1ccc1ccccc12,-2%,13%,2%,-20%,-4,32µM*
COc1ccc2oc(C(=O)OCC(=O)NC(C)(C#N)C3CC3)c(C)c2c1 (centres undefined),2%,14%,-1%,-9%,-6,32µM*
SMILES,p53 reactivator,HEK293 tox,GLP1R ag,GLP-1R inv ag,LDHA inh,ClpP mod
O=C(O)C1=C[C@@H](c2ccccc2)C[C@@H](OCCCCO)O1,nt,4%,5%,12%,-11,2%
COc1ccc(C(C)=O)cc1COC(=O)c1c(Cl)cccc1Cl,nt,nt,nt,nt,4,nt
COc1ccccc1NC(=O)CCCNC(=O)Cn1cnc2sc(C)c(C)c2c1=O,0%,2%,5%,-5%,0,28µM*
O=C(Nc1cccnc1)c1ccc(COc2cc(Cl)ccc2Cl)o1,4%,6%,8%,-12%,-4,-3%
Cc1ccc(S(=O)(=O)NCCC(=O)OCC(=O)Nc2cccc(S(=O)(=O)NC3=NCCCCC3)c2)cc1,-1%,18%,5%,12%,-3,1%
CCC(C)NC(=O)c1cn(-c2cccc(C)n2)cn1 (centres undefined),14%,-21%,-4%,4%,-3,32µM*
CCn1cc(C(=O)N(C)c2ccc(C)c(C)c2)c2cc(OC)c(OC)cc2c1=O,nt,nt,nt,nt,0,nt
CCOC(=O)c1cc2c(ccn2C)n1CC(=O)N(Cc1ccccc1)c1ccccc1,8%,-3%,1%,13µM*,28,?
CCCCCCC(=O)Nc1cc2c(C)cc(=O)oc2cc1C,9%,16%,2%,8%,1,-2%
COCCn1c(=S)[nH]c2sc3c(c2c1=O)CCC(C)C3 (centres undefined),?,-2%,-1%,-3%,-2,nt
CCOc1ccc(NC(=O)CNc2cccc(S(=O)(=O)N3CCCCCC3)c2)cc1OCC,-7%,-21%,3%,10µM*,-1,-3%
COC(=O)C1(C(=O)OC)C[C@H](/C=C/c2ccccc2)N(Cc2ccccc2OC)[C@@H]1c1cccs1,nt,32%,nt,10µM*,2,-4%
Cc1ccccc1NS(=O)(=O)c1ccc2[nH]c3c(c2c1)CCCCC3,nt,-12%,0%,10µM*,-3,-19%
O=[N+]([O-])c1cnc(Sc2ccncn2)s1,-15%,2.8µM*,-7%,?,3,-3%
C[C@@H]1CN([C@H](C)CO)S(=O)(=O)c2ccc(Br)cc2O[C@H]1CN(C)C(=O)Nc1ccccc1,nt,-9%,-1%,8%,-7,0%
COc1ccc(/C=C/CN2CCCC(CO)(Cc3cccc(Cl)c3)C2)cc1 (centres undefined),0%,?,22%,3.2µM*,0,0%
CCn1c(NCCO)nc2c(c1=O)C(C)(CC)Cc1ccccc1-2 (centres undefined),-5%,9%,-6%,?,2,1%

# Assay outcomes from PubChem BioAssay.
